Bioassay records: PubChem BioAssay, several laboratories
Rv3671c inh: inhibits the M. tuberculosis serine protease Rv3671c | P9WHR9 | inhibition, % at 5.96 µM | 320,000 compounds, 0.048% hits | AID 2606; in the data active = inhibition above about 38%;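 note: extracellular domain of Rv3671c used as enzyme; 0% = enzyme with DMSO and 100% = no enzyme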
FBA Mtb inh: inhibits M. tuberculosis FBA enzyme | inhibition, % at 1 µM | AID 588726 | 360,000 compounds, 2.3% hits | purified M. tuberculosis FBA, fluorescence read-out; in the data active = inhibition above about 27%;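 note: 0% = vehicle and 100% = reference inhibitor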
Mtb UGM inh: blocks M. tuberculosis UGM enzyme | P9WIQ1 | purified UGM, fluorescence polarization probe displacement | inhibition, % at 10 µM | 320,000 compounds, 0.06% hits; in the data active = inhibition above about 10%, passing the limit was not always enough; inconclusive = no clear call, values can overlap the other calls
Mtb bLac sens: beta-lactam sensitization of Mtb H37Rv. M. tuberculosis H37Rv growth with meropenem, percent inhibition. inhibition, % at 25 µM. 330,000 compounds, 0.27% hits;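 note: growth measured after seven days incubation then overnight dye step; 0% = bacteria only wells and 100% = bacteria with antibiotic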
GDH-TPI counter: GDH-TPI coupled enzyme inhibition counter-screen; GDH-TPI coupled enzyme counterscreen, NADH absorbance; inhibition, % at 4.8 µM; 360,000 compounds, 1.2% hits; AID 588335; in the data active = inhibition above about 30%;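 note: 0% = DMSO wells and 100% = wells lacking the enzyme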
RecA intein inh: inhibitors of M. tuberculosis RecA intein splicing | P9WHJ3 | cell-free RecA intein splicing, fluorescence | inhibition, % (no concentration beside the values) | 290,000 compounds, 0.75% hits; in the data active = inhibition above about 30%; inconclusive = no clear call, values can overlap the other calls;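 note: 0% = vehicle wells and 100% = reference inhibitor control wells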
Target sequence (P9WHJ3 whole entry, looked up): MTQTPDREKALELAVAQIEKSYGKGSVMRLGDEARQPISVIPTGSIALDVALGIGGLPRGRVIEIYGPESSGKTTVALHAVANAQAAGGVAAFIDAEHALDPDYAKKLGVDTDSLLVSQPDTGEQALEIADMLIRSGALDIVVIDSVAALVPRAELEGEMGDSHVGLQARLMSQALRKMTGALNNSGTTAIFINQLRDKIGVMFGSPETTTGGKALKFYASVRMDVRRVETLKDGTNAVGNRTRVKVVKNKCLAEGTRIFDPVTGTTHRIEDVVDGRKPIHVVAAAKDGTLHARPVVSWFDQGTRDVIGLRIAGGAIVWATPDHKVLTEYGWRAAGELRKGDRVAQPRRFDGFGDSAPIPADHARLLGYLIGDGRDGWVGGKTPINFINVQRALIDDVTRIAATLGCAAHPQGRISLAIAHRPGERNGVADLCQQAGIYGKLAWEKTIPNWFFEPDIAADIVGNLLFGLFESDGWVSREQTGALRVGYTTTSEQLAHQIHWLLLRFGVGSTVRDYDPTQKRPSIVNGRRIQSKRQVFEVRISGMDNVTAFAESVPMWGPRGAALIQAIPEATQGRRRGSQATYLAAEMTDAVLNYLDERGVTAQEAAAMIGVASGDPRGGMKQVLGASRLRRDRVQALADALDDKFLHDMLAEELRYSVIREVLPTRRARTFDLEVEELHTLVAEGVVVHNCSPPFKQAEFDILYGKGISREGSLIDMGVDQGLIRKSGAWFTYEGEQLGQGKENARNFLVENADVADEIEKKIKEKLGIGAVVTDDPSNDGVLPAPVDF
GFP chromophore: counter-screen GFP chromophore formation inhibition; shares compounds with RecA intein inh; cell-free GFP chromophore formation, fluorescence; EC50, µM; 2,100 compounds, 83% hits
Active calls of the source: *; ? = inconclusive; nt = no result shown. Shown are actives, neighbours in structure and some others; about 4% of the full set was active somewhere. Unless noted, the rule behind the calls is not given here.

SMILES	Rv3671c inh	FBA Mtb inh	Mtb UGM inh	Mtb bLac sens	GDH-TPI counter	RecA intein inh	GFP chromophore
COc1ccc(CNCCS(=O)(=O)NC2CCCC2)cc1	nt	0	nt	nt	-5	nt	nt
O=C(C(Cl)Cl)N1c2ccccc2OCC1c1ccccc1 (stereo not drawn)	0	0	0	-11	2	72*	35*
CCc1cc2c3c(c1)C1(C(=O)N3C(C)(C)C=C2C)C(C#N)=C(N)Oc2[nH]c(=O)[nH]c(=O)c21 (stereo not drawn)	-11	2	-1	46	-2	78*	19*
CCC(=O)OCCNc1cc(Sc2nccn2C)c2nonc2c1[N+](=O)[O-]	4	-2	-2	100	8	87*	4.8*
COCCCn1c(C(=O)NCCC2=CCCCC2)cc2c(=O)n3cccc(C)c3nc21	3	6	1	10	0	-3	nt
CCCCCCCC(=O)NNC(=O)CCC(=O)O	-7	-1	3	-7	5	-1	nt
O=C(O)C(Cc1ccc(O)c([N+](=O)[O-])c1)N1C(=O)c2ccccc2C1=O (stereo not drawn)	nt	-7	nt	nt	8	nt	nt
C[C@@H]1CC=C[C@H]2[C@H]1C(=O)N(Cc1ccccc1)[C@H]2c1ccc(C(F)(F)F)cc1	-3	2	-1	-9	11	37*	>38
C=CCc1cccc2cc(C(=O)NNC(=O)CC#N)c(=O)oc12	0	4	-2	-7	6	2	nt
COc1ccc(NC(=O)/C(Cl)=C(/Cl)S(=O)(=O)Cc2ccccc2)cn1	nt	0	nt	nt	-1	76*	7.5*
CCc1[nH]nc2c1C1(CCN(C(=O)c3ccccc3)CC1)C(C#N)=C(N)O2	-5	-1	0	2	0	67*	29*
Nc1ccc2ncccc2c1	-1	2	-3	-11	1	70*	16*
O=C(CN(C1CCCCC1)S(=O)(=O)c1ccc(Br)cc1)NCc1cccnc1	2	1	2	7	1	3	nt
CC1=NNC(=O)/C1=C\c1cn(-c2ccccc2)nc1-c1ccc(F)cc1	nt	0	nt	nt	9	66*	2.5*
CC(=O)N/C(=N/c1nc(C)cc(C)n1)Nc1ccc(C)cc1Cl	nt	3	nt	nt	7	-1	nt
COc1ccc(C(CNC(=O)CCNS(=O)(=O)c2ccccc2C(F)(F)F)N2CCOCC2)cc1 (stereo not drawn)	nt	-1	nt	nt	6	nt	nt
COc1ccc(NC(=O)c2ccccc2NC(=O)C2CC=CCC2C(=O)O)cc1 (stereo not drawn)	nt	6	-2	-5	11	-5	nt
Cc1cc(N/N=C/c2ccc(O)c(C)c2O)nc(-c2ccccc2O)n1	8	6	2	11	32*	47*	>38
Cc1ccc(C2C(C#N)=C(N)Oc3n[nH]c(-c4cccs4)c32)cc1 (stereo not drawn)	-33	2	-3	-10	7	66*	7.6*
O=C1C=C(Nc2ccccc2)C(=O)c2ccccc21	-12	-3	-2	97	-6	13	nt
CCOc1ccc(NC(=O)C(c2ccccn2)N(C(=O)CCl)c2ccc(F)cc2)cc1 (stereo not drawn)	-11	1	0	-7	5	66*	15*
Oc1[nH]c2ccccc2c1N=NC(=S)N1CCOCC1	-16	-22	2	96	19	67*	>38
COc1ccccc1-c1cc(C(F)(F)F)nc(S(=O)(=O)CCCC(=O)N2CCOCC2)n1	-9	3	5	94	12	48*	16*
Cc1ccc(NC(=O)c2ccc3c(c2)S(=O)(=O)c2ccccc2C3=O)cc1S(=O)(=O)N1CCOCC1	-11	1	6	-1	-1	1	nt
CC(=O)Cn1c2ccccc2n2nc(CCC(=O)O)c(=O)nc12	-5	26	2	-3	4	2	nt
SMILES	Rv3671c inh	FBA Mtb inh	Mtb UGM inh	Mtb bLac sens	GDH-TPI counter	RecA intein inh	GFP chromophore
COCCNC(=O)c1cccc(OC2CCN(Cc3ccccc3OC(F)F)CC2)c1	2	1	-1	0	-7	1	nt
N=c1c2c(-c3ccccc3)c(-c3ccccc3)n(Cc3ccco3)c2ncn1Cc1ccco1	-3	6	-1	100	-4	47*	14*
c1ccc(CNc2nc(NCc3ccccc3)c3ccccc3n2)cc1	4	7	0	94	-5	60*	23*
Cc1ccc(OCC(=O)N2c3ccccc3CC2C)c([N+](=O)[O-])n1 (stereo not drawn)	1	2	-3	0	4	-1	nt
Cn1c2ccccc2c2c(=O)oc3ccccc3c21	nt	8	nt	nt	20	nt	nt
COc1ccc(/C=C(/NC(=O)c2cccs2)C(=O)Nc2ccc(C)cc2)cc1OC	0	-1	-2	13	21	1	nt
